# According to PubChem BioAssay:
# Values without a mark were called inactive. The source made the active and inactive calls.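 Rule for the calls: active = inhibition above the hit cutoff set in the earlier primary screen (cut at about 27% in these data); inactive = the rest.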
# Target: Protein phosphatase methylesterase 1 (Homo sapiens) (UniProt Q9Y570)
# Experiment: human PME-1 methylesterase inhibition confirmation – biochemical, fluorescence polarization, FP-Rh probe, triplicate (AID 2171);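 note: 0% = enzyme with DMSO and 100% = wells lacking PME-1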
# Settings: recombinant PME-1, FP-Rh probe fluorescence polarization; at 5.9 µM; active compounds read high
# Protein phosphatase methylesterase 1 (Homo sapiens), sequence (Q9Y570 whole entry, looked up): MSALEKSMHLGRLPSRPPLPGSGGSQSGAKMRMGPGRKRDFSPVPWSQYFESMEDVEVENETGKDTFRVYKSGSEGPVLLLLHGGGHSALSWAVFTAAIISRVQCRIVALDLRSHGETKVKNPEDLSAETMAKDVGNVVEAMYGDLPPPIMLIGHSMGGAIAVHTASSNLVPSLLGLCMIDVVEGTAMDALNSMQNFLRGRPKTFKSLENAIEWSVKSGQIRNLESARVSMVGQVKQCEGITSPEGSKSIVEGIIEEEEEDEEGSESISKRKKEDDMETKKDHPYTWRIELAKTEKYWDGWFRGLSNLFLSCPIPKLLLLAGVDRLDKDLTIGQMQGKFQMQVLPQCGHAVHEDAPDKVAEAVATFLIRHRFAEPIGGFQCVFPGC
row,Compound,inhibition
1,Nc1c(C(=O)Nc2cccc(C(=O)O)c2)sc2nc3c(cc12)CCCC3,30.8% (active)
2,Cc1cc2c(N=O)c(NO)ccc2[nH]1,33.3% (active)
3,CCOc1ccccc1/C=C(\C#N)C(=O)Nc1cccc(C(=O)O)c1,5.46%
4,Cc1cc2c(N)cccc2nn1,7.9%
5,CCOC(=O)CSc1nc2cc3c(cc2cc1C#N)OCCO3,20.1%
6,Cn1c(=N)n(CC(=O)c2ccc(Br)cc2)c2ccccc21,13.3%
7,Nc1nonc1N/N=C/c1c(O)ccc2ccccc12,23.6%
8,Cc1cccc2cc(/C=N/Nc3ccc(C(=O)O)cc3)c(Cl)nc12,43.7% (active)
9,N#C/C(=C/c1ccc(O)c(O)c1)c1nc2ccccc2[nH]1,-30.6%
10,Nc1c(C(=O)Nc2ccccc2)sc2nc(-c3ccco3)ccc12,59.5% (active)
11,Cn1c2ccccc2c2cc(/C=N/NC(=O)c3cc(O)ccc3O)ccc21,40.5% (active)
12,N#Cc1c(N)n(CCOC(=O)c2cccc([N+](=O)[O-])c2)c2nc3ccccc3nc12,19.5%
13,Cc1ccc(N=Nc2c(N)n(-c3ccccc3)[nH]c2=O)cc1,33.1% (active)
14,CCN(CC)C(=O)CSc1nc2c(sc(=S)n2-c2ccccc2)c(=O)n1Cc1ccco1,78.6% (active)
15,COc1ccccc1NC(=O)c1cc2ccc(O)cc2o/c1=N\O,19.6%
16,Cc1ccc(-c2nc(Nc3ccc(O)cc3)c3ccccc3n2)cc1,6.25%
17,Cn1c(=O)c(C#N)c(-c2ccc(F)cc2)c2cc(C(=O)c3cc(Cl)cc(Cl)c3O)cnc21,59.1% (active)
18,CCCCNc1c2c3c(cccc3n(C)c1=O)C(=O)c1ccccc1-2,71.1% (active)
19,CN(C)S(=O)(=O)c1cccc(NC(=O)c2cc([N+](=O)[O-])ccc2N2CCCCC2)c1,43.2% (active)
20,CN(C)c1ccc(NC(=O)Nc2ccc3snnc3c2)cc1,21%

row,Compound,inhibition
1,N#C/C(=C/c1ccc(N2CCCC2)c([N+](=O)[O-])c1)c1nc2ccccc2[nH]1,30.9% (active)
2,S=C(NCCNC(=S)Nc1ccccc1)Nc1ccccc1,19.9%
3,COc1ccc(N=Nc2nc3ccc(Br)cc3n2C)cc1,29.7% (active)
4,CCN(CC)c1ccc(/C=N/NC(=O)c2cccc(S(=O)(=O)Nc3ccccc3OC)c2)c(O)c1,25.8%
5,N#CCC(=O)c1ccccc1Oc1ccc(Cl)cc1,13.4%
6,Oc1nc(Nc2ccccc2)sc1/C=C1\C=Nc2ccccc21,-2.4%
7,O=C(CNc1ccccc1)N/N=C/c1c(O)ccc2ccccc12,17.1%
8,Cc1[nH]c2ccccc2c1/C=C/c1nc2ccccc2c(=O)n1CCO,68.3% (active)
9,O=c1[nH]nc(CNc2ccc(O)cc2)c2ccccc12,8.74%
10,CSc1ccccc1C(=O)NCCCn1ccnc1,5.36%
11,N#CCC(=O)Nc1ccc(C(=O)OCC(=O)Nc2ccccc2Sc2ccccc2)cc1,-19%
12,Oc1ccc(/C=N/Nc2cccc3cccnc23)c(O)c1,82.7% (active)
13,CCCCN(CC)CCCNC(=O)c1cn(C)c2ccc(S(=O)(=O)N(C)C3CCCCC3)cc2c1=O,14.5%
14,COc1cc(NC(=O)c2cc3ccccc3cc2O)c(OC)cc1Cl,9.45%
15,CCOC(=O)N1CC=C2C(C#N)=C(N)C(C#N)(C#N)[C@H](c3ccccc3OCC)[C@H]2C1,90.5% (active)
16,COc1ccc(-c2oc(NC(=O)CCl)c(C#N)c2-c2ccc(OC)cc2)cc1,22.7%
17,O=C(Nc1ccc2[nH]c(=S)sc2c1)Nc1ccccc1F,67.4% (active)
18,Cc1ccc(NCC(O)C(O)C(O)CO)c(N=Nc2ccccc2)c1C (stereo not given),50.7% (active)
19,Cc1ccccc1NC1=C/C(=N\S(=O)(=O)c2ccc(C(=O)O)cc2)c2ccccc2C1=O,40% (active)
20,CCOC(=O)c1c(C)[nH]c(C)c1S(=O)(=O)N(C)CC(=O)Nc1cc(C)ccc1OC,24.4%
